Screening results from PubChem BioAssay.
Hits are enriched below; roughly 2.4% of the tested compounds scored in any of these assays.
D2 antagonist – antagonizes the human D2 dopamine receptor. P14416. HEK293 TREx D2 cells, calcium flux, dopamine EC80. inhibition, % at 10 µM. 340,000 tested, 2% active; in the data active = inhibition above about 30%; inactive = below that, where a call was filed; note: 0% is about no effect
Target sequence (P14416 whole entry, looked up): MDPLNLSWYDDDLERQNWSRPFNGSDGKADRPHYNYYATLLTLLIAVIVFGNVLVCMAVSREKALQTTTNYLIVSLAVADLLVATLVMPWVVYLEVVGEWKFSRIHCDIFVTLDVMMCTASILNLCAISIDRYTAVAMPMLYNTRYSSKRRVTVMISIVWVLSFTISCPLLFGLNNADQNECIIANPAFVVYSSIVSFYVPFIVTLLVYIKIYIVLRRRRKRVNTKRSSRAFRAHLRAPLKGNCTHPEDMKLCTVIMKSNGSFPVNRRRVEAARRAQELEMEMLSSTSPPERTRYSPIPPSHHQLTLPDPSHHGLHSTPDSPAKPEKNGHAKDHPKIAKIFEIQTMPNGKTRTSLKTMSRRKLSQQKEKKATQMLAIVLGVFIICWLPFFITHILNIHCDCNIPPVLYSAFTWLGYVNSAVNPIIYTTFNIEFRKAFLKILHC
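Tetracycline-induced HEK293 T-REx cells expressing D2 force-coupled to calcium signalling were dye-loaded, exposed to compound for 180 s, then challenged with an EC80 of dopamine; calcium flux was followed kinetically for a further 180 s.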
D2 PAM-1 – positive allosteric modulators of human D2 dopamine receptor | P14416 | HEK293 T-REx D2, calcium flux, EC20 dopamine potentiation | potentiation, % at 10 µM | 340,000 tested, 0.34% active;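 active = potentiation over 3 SD above the plate norm, cut at about 30% in these data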; note: 0% is about no effect
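Primary screen. Calcium kinetics in induced HEK293 T-REx D2 cells: compound pre-addition 180 s, EC20 dopamine, 180 s more.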
D2 ag-1 – activates the human D2 dopamine receptor. P14416. DiscoveRx PathHunter D2 beta-arrestin, luminescence, 90 min; 100% = 57 uM dopamine signal. activation, % (concentration not given with the values). 360,000 tested, 0.084% active. AID 624465; in the data active = activation above about 40%
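Agonist mode: compounds alone added to overnight-plated D2 PathHunter cells for 90 min at 37 C, with 57 uM final dopamine (EC100) defining full response. Beta-arrestin recruitment detected by chemiluminescent reagent, read after 1 h at ambient temperature.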
D2 ag-2 – D2 dopamine receptor (human) agonism | P14416 | HEK293 T-REx D2 cells, calcium flux agonist mode | activation, % at 2 µM | 340,000 tested, 0.53% active;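 active = activation over 3 SD above normal in the single-dose calcium agonist read, cut at about 30% in these data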; note: 0% is about no effect
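Tetracycline-induced HEK293 T-REx cells with force-coupled D2 receptor, plated overnight at 30 C, loaded with no-wash calcium dye. After a 10 s baseline, compound was pin-added and calcium flux read kinetically for 180 s; calcium rises flagged agonists.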
D2 PAM-2 – human D2 receptor positive allosteric modulation; P14416; DiscoveRx D2 beta-arrestin cells, luminescence, 90 min; 100% = 57 uM dopamine signal; potentiation, % (test concentration not listed); 360,000 tested, 0.23% active; AID 624464; in the data active = potentiation above about 50%
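D2 cells co-treated with compound plus 50 nM dopamine (EC20) for 90 min at 37 deg C to detect potentiation. Beta-arrestin recruitment was read as enzyme-fragment luminescence after 1 h at ambient temperature. Full response was set by 57 uM dopamine.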
The depositor's hits bear a star; ? = inconclusive; · = no result shown.

SMILES	D2 antagonist	D2 PAM-1	D2 ag-1	D2 ag-2	D2 PAM-2
COc1cccc(CN2CCc3ccc(NC(=O)CCc4ccc(C)cc4)cc3C2)c1O	30.6*	-19.6	-7.2	-0.3	-41.4
N#Cc1c(C(F)(F)F)cc(-c2cccs2)nc1SCC(=O)Nc1ccccc1F	·	-20.5	·	-2.2	·
COc1ccc(/C=N/NC(=O)C(=O)NCc2cccnc2)cc1OC	32.7*	2.8	-1.2	0.2	4.6
Cc1ccc(OCc2ccoc2C(=O)O)cc1C	30.2*	-4.6	-0.7	-0.8	-5.1
O=C1c2ccccc2C(=O)N1CC1c2ccccc2CCN1S(=O)(=O)c1cnc[nH]1 (centres undefined)	46.4*	-3.7	0.7	0.8	21.4
CCS(=O)(=O)N1Cc2ccccc2CC1C(=O)Nc1ccc(OC)c(OC)c1 (centres undefined)	4.0	-2.2	-1.8	0.1	0.0
C=CCNC(=O)c1oc2ccc(S(=O)(=O)N3CCCCC3)cc2c1C	-4.9	-1.3	-1.2	0.4	-4.6
O=C(CNc1ccccc1)N/N=C/c1ccc2c(c1)OCCO2	-0.3	-3.1	2.3	-0.4	6.0
O=C1S/C(=C/c2ccc(N3CCOCC3)o2)C(=O)N1Cc1ccc(F)cc1	4.1	-8.8	-1.7	20.5	1.9
Fc1ccccc1CN1CCC(Cc2ccccc2)CC1	3.5	-1.9	-3.8	-1.7	-9.4
CCC(=O)N1CCc2cc(Br)cc(S(=O)(=O)N3CCCC(C(=O)N(C)c4ccc(Br)cc4)C3)c21 (centres undefined)	·	11.3	·	-0.7	·
S=C(NCCN1CCOCC1)Nc1ccc(Cl)cc1	1.1	-12.8	-3.3	0.4	-7.4
Cc1cccc(C(=O)Nc2nnc(S(=O)(=O)N(C)c3ccccc3C)s2)c1	·	-0.2	·	-0.7	·
O=C(NCc1ccccc1Cl)c1ccc(-n2cnc3cccnc32)cc1	·	0.4	·	·	·
CN1C(C(=O)NCc2cccc(C(F)(F)F)c2)CC2Cn3c(nc4cc5ccccc5cc43)C21 (centres undefined)	42.6*	7.3	-0.1	0.5	-2.6
O=C(/C=C/c1ccc2c(c1)OCO2)Nc1nc(-c2ccccc2)cs1	-10.0	-2.2	-0.2	-0.4	-9.2
Cc1ccc(NC(=O)C(=O)Nc2ccc(C)cn2)nc1	-7.8	-0.4	-0.3	0.3	-9.4
CCOc1ccccc1NC(=O)Cn1c(=O)ccc2cc(S(=O)(=O)N3CCCC3)ccc21	·	-3.3	·	·	·
CC(C)(C)n1nc2c(c1NC(=O)Cc1ccc(F)cc1)CSC2	34.7*	3.3	-6.5	0.6	-8.0
CC1=C/C(=N\OS(=O)(=O)c2ccccc2)C(C(C)C)=CC1=O	5.6	0.6	49.0*	0.4	114.3*
CC(C)c1ccc(NC(=S)N2CCN(Cc3ccccc3)CC2)cc1	-14.7	3.0	-2.6	0.3	-4.4
CCOc1ccccc1NC(=O)c1nnn(CC(=O)Nc2cc(C)cc(C)c2)c1N	-11.0	8.2	-2.0	0.5	-5.3
C=CCNc1nc(N2CCOCC2)nc(N2CCOCC2)n1	31.2*	-14.2	0.2	-0.7	0.5
COc1ccc(N(CCC(=O)O)S(=O)(=O)c2ccc(C)c(C)c2)cc1	4.9	-6.4	-0.4	-0.1	-3.1
O=C(Cc1cccs1)N1CCN(S(=O)(=O)c2ccc(Cl)c(C(F)(F)F)c2)CC1	2.7	-0.7	3.1	0.8	-1.5
SMILES	D2 antagonist	D2 PAM-1	D2 ag-1	D2 ag-2	D2 PAM-2
CCOc1ccc(-c2c(C)nn3c(-c4ccccc4)c(C(=O)NCCOC)cnc23)cc1OCC	·	22.5	·	-0.9	·
COc1cc(C(=O)Nc2c(C(=O)O)[nH]c3ccc(C)cc23)cc(OC)c1OC	34.3*	19.0	-0.4	-0.9	-9.5
COc1ccc(-c2noc(-c3nnn(-c4cc(C)ccc4C)c3N)n2)cc1	·	-25.7	·	0.8	·
NC(=O)C1CCN(C(=O)COc2ccc3c4c(c(=O)oc3c2)CCCC4)CC1	30.8*	7.5	-5.6	1.6	-26.2
CC(C)(C)OC(=O)CNC(=O)c1[nH]cnc1C(=O)NC(c1ccccc1)c1ccccc1	-20.8	-24.7	-0.5	48.2*	-4.0
Cc1cccc(NC(=O)NC(C)C(c2cccs2)N2CCOCC2)c1 (centres undefined)	30.3*	10.8	-5.8	0.7	-10.5
CN(CCc1ccccn1)C1CCCN(S(=O)(=O)c2ccccc2)C1 (centres undefined)	-8.1	-3.1	-1.6	-0.5	-28.6
CSCCC(NC(=O)c1ccco1)C(=O)N1CCCCCCC1 (centres undefined)	-15.8	19.6	-2.5	0.3	2.4
C=CCNC(=O)CN1C2CCCC1CC(NC(=O)c1ccccc1C)C2 (centres undefined)	-24.3	40.8*	-2.3	-0.2	-19.6
CCC(=O)Nc1ccccc1Nc1cc(C#N)c(C#N)cc1[N+](=O)[O-]	8.0	-3.5	10.4	-0.9	73.5*
CCOC(=O)C1(CCOC)CCN(Cc2nc(C(C)C)cs2)CC1	32.8*	-3.3	0.5	-1.6	-9.2
O=C(c1ccc(F)cc1)N(Cc1ccco1)C1CCS(=O)(=O)C1 (centres undefined)	-16.9	1.0	-0.5	2.2	-14.2
C/C(=N\NC(=O)c1ccc(C)cc1C)c1ccc2c(c1)Nc1ccccc1S2	0.5	-1.7	?	1.4	77.9*
CCCN1C=CC(=CC=C(C#N)C#N)C=C1	-7.5	8.4	-2.9	22.3	-2.2
COc1ccc(C(CNC(=O)c2cc3c(s2)CCC(C)C3)N2CCCC2)cc1 (centres undefined)	71.6*	-25.1	-1.2	0.0	-8.0
O=C(Cn1cnc2c(nnn2Cc2ccc(F)cc2)c1=O)Nc1cccc(F)c1	37.0*	-4.2	1.0	0.6	-3.1
COc1ccc(NC(=O)c2ccco2)cc1NC(=O)c1ccc(OC(C)C)cc1	·	7.3	·	-0.6	·
COc1cc2c(cc1NC(=O)CSc1nnc(Cc3cccs3)n1C)oc1ccccc12	13.6	-0.5	-2.4	-0.3	-17.6
CC1CCN(CCNC(=S)Nc2ccc(Cl)cc2)CC1	30.7*	-15.0	-2.8	1.2	-17.3
CC(C(=O)Nc1cc(Cl)cc(Cl)c1)N1CCCC1 (centres undefined)	89.1*	-29.6	-0.9	2.0	-12.3
O=C(N/N=C/c1cc(Br)c(Br)o1)c1cc2ccccc2o1	33.1*	-23.9	6.1	-0.2	-36.8
CCN1CCCC1CNC(=O)c1cc2c(OC)cccc2[nH]1 (centres undefined)	·	·	-2.7	·	-24.4
COc1ccccc1CN1C(=O)[C@@H]2C(CCC(N)=O)NC3(C(=O)Nc4c3ccc(Cl)c4C)[C@@H]2C1=O (some centres undefined)	-2.8	32.4*	-1.4	0.2	-0.5
O=C(Cn1nnc(-c2ccccc2NC(=O)c2ccccc2F)n1)NCc1ccco1	32.5*	-0.5	0.4	1.3	8.9
CS(=O)(=O)Nc1ccc2[nH]c(=O)[nH]c2c1	-0.8	-1.9	-0.1	1.1	0.4
[O-][N+]1=c2ccc(Nc3ccccc3)cc2=NC12CCCCC2	32.5*	-14.2	-4.2	-0.9	-21.4
